Compound activity: PubChem BioAssay, NMMLSC
A selection: hits, their analogues and other compounds. The true share with any hit is near 1.2%.
RPL19A-GFP yeast = alters RPL19A-GFP fluorescence in TOR pathway yeast screen; S. cerevisiae RPL19A-GFP strain, flow cytometry, 3 h; hits give low values; percent response vs DMSO, % at 10 µM; actives 0.3% (n = 330,000);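 active means percent response vs DMSO below 50%; inconclusive means fewer than 70 events counted for the yeast strain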;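 further: median channel GFP fluorescence of the barcoded RPL19A-GFP strain; ratio of sample median GFP to plate DMSO average so 100% = DMSO; lower means less RPL19A-GFP as with rapamycin TOR inhibition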
LAP4 TOR yeast = alters LAP4-GFP fluorescence in TOR pathway yeast screen. S. cerevisiae LAP4-GFP multiplex, flow cytometry GFP, 3 h; median GFP as percent of DMSO wells. GFP response vs DMSO, % at 10 µM. actives 0.34% (n = 320,000). AID 2023;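 active means GFP response vs DMSO above a set limit, about the screen mean plus 3 SD, cut at about 150% in these data; inconclusive means under 70 cell events counted for the yeast strain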
CIT2 TOR yeast = yeast TOR pathway CIT2-GFP modulation | S. cerevisiae CIT2-GFP strain, flow cytometry, 3 h; 100 means same as DMSO wells | GFP response vs DMSO, % at 10 µM | actives 0.065% (n = 320,000) | AID 2029;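 active means GFP response relative to DMSO above a set limit, near the screen mean plus 3 SD, cut at about 150% in these data; inconclusive means Fewer than 70 cells measured for a yeast strain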;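 further: ratio of well median GFP fluorescence to mean of DMSO wells on the plate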
DSG3 Ab inh = inhibitors of pemphigus antibody binding to human desmoglein-3; actives 0.48% (n = 310,000); P32926; binding (percent of control), % at 10 µM; DSG3-coupled beads, scFv-anti-DSG3-GFP binding, flow cytometry; hits give low values;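 active means binding more than 3 SD below its plate's average and above zero; inconclusive means below that plate limit but binding exactly zero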;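 further: hits lower antibody fragment binding to DSG3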
Target sequence (P32926 whole entry, looked up, the tested form may be a part): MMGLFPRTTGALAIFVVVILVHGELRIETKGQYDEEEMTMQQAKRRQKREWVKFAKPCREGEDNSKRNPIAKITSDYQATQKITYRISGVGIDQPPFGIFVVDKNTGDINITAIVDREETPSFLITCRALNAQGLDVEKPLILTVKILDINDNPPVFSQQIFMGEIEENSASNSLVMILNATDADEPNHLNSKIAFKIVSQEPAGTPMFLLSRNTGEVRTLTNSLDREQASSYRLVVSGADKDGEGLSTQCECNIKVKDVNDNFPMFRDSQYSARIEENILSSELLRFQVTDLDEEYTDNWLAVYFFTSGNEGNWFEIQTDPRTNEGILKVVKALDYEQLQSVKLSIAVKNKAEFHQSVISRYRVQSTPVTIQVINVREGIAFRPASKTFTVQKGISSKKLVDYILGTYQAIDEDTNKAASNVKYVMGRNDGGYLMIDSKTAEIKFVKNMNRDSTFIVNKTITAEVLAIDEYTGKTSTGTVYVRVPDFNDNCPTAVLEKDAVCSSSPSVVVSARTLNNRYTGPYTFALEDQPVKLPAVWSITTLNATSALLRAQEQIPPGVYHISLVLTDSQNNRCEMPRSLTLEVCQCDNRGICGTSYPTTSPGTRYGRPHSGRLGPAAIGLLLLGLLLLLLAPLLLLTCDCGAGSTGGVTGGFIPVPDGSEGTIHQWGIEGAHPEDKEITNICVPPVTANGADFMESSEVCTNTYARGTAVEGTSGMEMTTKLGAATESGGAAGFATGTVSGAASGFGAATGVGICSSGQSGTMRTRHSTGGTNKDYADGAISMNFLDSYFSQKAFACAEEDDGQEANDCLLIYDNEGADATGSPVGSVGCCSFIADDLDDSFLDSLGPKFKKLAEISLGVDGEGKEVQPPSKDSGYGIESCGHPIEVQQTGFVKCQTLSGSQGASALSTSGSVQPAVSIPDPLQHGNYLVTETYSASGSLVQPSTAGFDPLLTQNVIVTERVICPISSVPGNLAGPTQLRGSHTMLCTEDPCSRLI
AGP1 TOR yeast = modulators of TOR pathway AGP1-GFP in S. cerevisiae. S. cerevisiae AGP1-GFP multiplex flow cytometry, 3 h; GFP as percent of DMSO wells. GFP response vs DMSO, % at 10 µM. actives 0.02% (n = 320,000). AID 2066;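 active means GFP response relative to DMSO above a set limit, near screen average plus 3 SD, cut at about 150% in these data; inconclusive means fewer than 70 cells counted for the yeast strain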;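 further: median GFP channel fluorescence of the gated AGP1 strain per well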
MEP2-GFP yeast = modulators of TOR pathway MEP2-GFP in S. cerevisiae | S. cerevisiae MEP2-GFP strain, flow cytometry GFP, 3 h; 100% = DMSO control level | GFP response vs DMSO, % at 10 µM | actives 0.51% (n = 330,000);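 active means GFP response versus DMSO above a set limit, roughly screen mean plus 3 SD, cut at about 180% in these data; inconclusive means fewer than 70 cells counted for a yeast strain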;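 further: median GFP fluorescence of the barcode-gated MEP2-GFP cells per well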
Starred values were filed as active, the others as inactive; ? = inconclusive; . = no result shown; + = active, no number; [ ] = another dose, or the depositor's remark.

SMILES	RPL19A-GFP yeast	LAP4 TOR yeast	CIT2 TOR yeast	DSG3 Ab inh	AGP1 TOR yeast	MEP2-GFP yeast
CN(Cc1ccc(Cl)cc1Cl)C(=O)c1cc(=O)c2ccccc2o1	104	107	102	101	101	106
Nc1cccc(-c2nc3ccc(N)cc3s2)c1	98	111	92	109	72	108
CN(C)c1ccc(/C=C/c2ccc3ccccc3n2)cc1	102	100	84	107	82	109
COc1cc(C2CC(c3cccnc3)=NN2c2ccc(F)cc2)cc(OC)c1OC (configuration not stated)	112	120	159*	105	101	151
CCn1c2ccccc2c2cc(/C=N/n3cn[nH]c3=S)ccc21	90	160*	83	107	91	87
O=[N+]([O-])c1ccc(Nc2ccccc2)c2nonc12	98	105	96	104	102	105
Cc1ccc(C(C)C)c(OCC(=O)Nc2ccc(N3CCN(S(C)(=O)=O)CC3)cc2)c1	99	98	99	53*	103	110
CCCc1cc(=O)n(-c2nc3ccccc3s2)[nH]1	91	159*	92	94	93	90
Cc1ccc2c(c1)C1NC(=S)NC(C)(O2)C1C(=O)Nc1ccc(Cl)cc1 (configuration not stated)	99	95	94	100	99	99
COc1cc(/C=C/C(=O)N2CCN(CC(O)COc3ccccc3)CC2)cc(OC)c1OC (configuration not stated)	92	99	100	99	87	103
c1ccc2c(NCC3CCCO3)nc(N3CCOCC3)nc2c1 (configuration not stated)	22*[may fluoresce violet]	78	?	98	?	237*[may fluoresce violet]
CN(C)CCNC(=O)Nc1ccc(F)cc1F	100	103	93	106	96	94
CCCCn1c(N)c(N(CCC(C)C)C(=O)c2c(CC)noc2C)c(=O)[nH]c1=O	.	.	.	101	.	.
CCCCC/C(=N\NC(=O)Nc1ccccc1)c1ccccc1	98	95	94	-12*	96	96
COc1ccc(CCNC(=O)CCC(=O)N2CCOc3ccc(C)cc32)cc1OC	100	111	96	90	90	107
COc1ccc(S(=O)(=O)N2CCN(C(=O)c3c(C)nn(-c4ccccc4)c3Cl)CC2)cc1	19*[may fluoresce violet]	97	?	108	?	521*[may fluoresce violet]
CC(OC(=O)c1cc2sccc2n1C)C(=O)NCc1cccs1 (configuration not stated)	92	96	92	97	93	94
Cc1ccc(NC(=O)c2sc3nc(C)cc(C)c3c2N)cc1	36*[may fluoresce violet]	69	?	112	?	340*[may fluoresce violet]
CCOc1ccc(S(=O)(=O)n2ccnc2C)cc1	110	106	108	.	153*	111
Cc1ccc(NS(=O)(=O)c2ccc(CCC(=O)N3CCOCC3)cc2)cc1	60	91	109	.	22	181*
COc1ccc(N(Cc2cc3cccc(C)c3[nH]c2=O)C(=O)C2CCCO2)cc1 (configuration not stated)	101	103	102	95	107	101
Cc1ccnn1CCC(=O)N1CCCC(Nc2ccc(C(C)C)cc2)C1 (configuration not stated)	.	.	.	99	.	.
CN1CCN(/N=C/c2c3ccccc3c(Cl)c3ccccc23)CC1	72	163*	61	114	11	146
O=C(CN(Cc1ccccc1Cl)C(=O)c1csnn1)NCc1ccccc1	98	74	?	102	22	283*[may fluoresce violet]
CC1CCCN(C(=O)COC(=O)c2cc(-c3cccs3)nn2-c2ccccc2)C1 (configuration not stated)	100	113	107	106	109	104
SMILES	RPL19A-GFP yeast	LAP4 TOR yeast	CIT2 TOR yeast	DSG3 Ab inh	AGP1 TOR yeast	MEP2-GFP yeast
COc1cccc(C(=O)Nc2ccc(NC(=O)c3cc4ccccc4o3)c(OC)c2)c1	103	95	101	116	98	107
CCCOc1ccc(-c2nnn(CC(=O)N3CCCCC3)n2)cc1	106	108	90	88*	102	106
O=C(CN1CCC(n2nnc3cc(C(F)(F)F)ccc32)CC1)N1CCc2ccccc21	100	104	95	82*	96	107
CC(C)c1cc(-c2cc(-c3ccc(Cl)cc3)on2)nc(NCC2CC2)n1	96	126	93	105	86	99
CC1(C)Cc2nc3oc4c(=O)n(CC(=O)Nc5ccc(Cl)cc5)cnc4c3cc2CO1	98	107	94	87*	104	106
Cc1nc(N)c(Cc2ccccc2F)c(N)n1	95	95	96	24*	97	98
COCCNC(=O)CSc1ncnc2sc(-c3ccccc3)cc12	91	103	88	103*	93	93
CCOc1ccc(CCNC(=O)Cc2ccc(NC(=O)C3=C(C)OCCS3)cc2)cc1	101	103	107	104	103	105
O=C(NCc1ccncc1)C12CC3CC(CC(Cl)(C3)C1)C2	91	145	84	111	96	225*
C=CCN1C(=O)C2C(C(=O)NC)C3(C)C=CC2(O3)C1C(=O)NCc1ccc(OC)cc1 (configuration not stated)	56	101	?	96	?	519*[may fluoresce violet]
COc1cc(NC(=O)c2ccc(Cl)cc2)c2ncccc2c1	114	108	108	66	107	119
O=C1c2cc3c(cc2CCC1c1ccc2c(c1)OCO2)OCO3 (configuration not stated)	.	.	.	102	.	.
CCOC(=O)C1=C(N)n2c(s/c(=C\c3ccncc3)c2=O)=C(C(=O)OCC)C1c1ccncc1 (configuration not stated)	101	98	103	102	100	103
O=C(Nc1c(F)cccc1F)c1ccc(-n2cncn2)nc1	64	68	?	102	25	233*[may fluoresce violet]
CC(C)C1N=C2c3ccccc3N=C(SCC(=O)NCCc3ccc(S(N)(=O)=O)cc3)N2C1=O (configuration not stated)	108	98	106	103	105	107
COc1ccc(CNC(=O)COC(=O)c2c(NC(C)=O)sc(C)c2C)cc1OC	.	.	.	97	.	.
CC1CCN(c2nc3c(=O)[nH]c(N)nc3n2[C@@H]2O[C@H](CO)[C@@H](O)[C@H]2O)CC1	86	99	?	89	?	+[may fluoresce violet]
CCn1c2ccccc2c2cc(/C=N/n3cnnc3)ccc21	87	116	93	82	89	96
CCc1ccc(N2CC(C(=O)OCC(=O)Nc3ccc(C(C)=O)cc3)CC2=O)cc1 (configuration not stated)	116	114	108	98	108	114
